# According to PubChem BioAssay AID376 (PDSP, 2006):
# Among all 2,000 compounds or so, about 250 (12%) were called active. The sample holds actives, similar compounds and a random draw of the others, so the mix is not that of the screen. Unmarked numbers belong to inactive results. No stated cut-off is given here; in the data, active means hERG blockade below about -20% or above about 20%; inactive means in between.
# Target: Voltage-gated inwardly rectifying potassium channel KCNH2 (Homo sapiens) (UniProt Q12809)
# Sequence (Q12809 whole entry, looked up): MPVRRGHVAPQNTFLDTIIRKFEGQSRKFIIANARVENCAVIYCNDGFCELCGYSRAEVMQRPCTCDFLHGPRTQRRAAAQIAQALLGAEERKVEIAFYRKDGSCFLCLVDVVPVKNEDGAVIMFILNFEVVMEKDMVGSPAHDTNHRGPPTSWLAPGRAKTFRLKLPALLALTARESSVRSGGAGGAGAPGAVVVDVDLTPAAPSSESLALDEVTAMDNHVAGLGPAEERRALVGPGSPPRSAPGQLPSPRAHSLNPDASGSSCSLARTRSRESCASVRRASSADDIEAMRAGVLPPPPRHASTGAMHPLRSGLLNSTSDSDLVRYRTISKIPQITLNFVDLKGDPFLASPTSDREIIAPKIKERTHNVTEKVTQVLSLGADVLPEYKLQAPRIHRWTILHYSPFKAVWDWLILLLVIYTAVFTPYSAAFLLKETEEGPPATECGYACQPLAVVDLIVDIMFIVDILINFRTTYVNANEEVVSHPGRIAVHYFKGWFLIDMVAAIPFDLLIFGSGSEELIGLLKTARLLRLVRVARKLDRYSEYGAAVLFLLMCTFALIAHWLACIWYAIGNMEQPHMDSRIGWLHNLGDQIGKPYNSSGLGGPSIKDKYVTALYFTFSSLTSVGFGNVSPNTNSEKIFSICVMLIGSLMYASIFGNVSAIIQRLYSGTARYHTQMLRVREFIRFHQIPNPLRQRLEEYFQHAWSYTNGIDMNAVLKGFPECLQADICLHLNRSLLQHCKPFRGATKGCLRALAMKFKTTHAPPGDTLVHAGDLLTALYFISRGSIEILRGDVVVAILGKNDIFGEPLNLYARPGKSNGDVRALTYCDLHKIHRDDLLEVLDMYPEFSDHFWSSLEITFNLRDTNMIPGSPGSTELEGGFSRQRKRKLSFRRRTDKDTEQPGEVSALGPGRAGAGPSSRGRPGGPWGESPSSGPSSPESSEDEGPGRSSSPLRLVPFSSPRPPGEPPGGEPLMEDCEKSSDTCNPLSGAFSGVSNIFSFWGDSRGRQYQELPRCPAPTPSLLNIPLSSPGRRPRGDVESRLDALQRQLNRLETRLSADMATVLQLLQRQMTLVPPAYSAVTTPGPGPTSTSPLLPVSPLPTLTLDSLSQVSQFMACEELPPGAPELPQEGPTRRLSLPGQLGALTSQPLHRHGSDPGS
# Test: modulators of KCNH2 ion channel function, cellular (AID 376);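 further: 0% = buffer alone and 100% = reference blocker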
# Conditions: hERG-expressing cells, channel activity single-concentration screen; concentration not given here
row,Structure (SMILES),hERG blockade
1,O=C1C=CC(=Nc2cccc3c(N=C4C=CC(=O)O4)cccc23)O1,-12%
2,CN(C)CCCN=c1c2ccccc2n(C)c2[nH]c(=O)n(C)c(=O)c12,54.8% (active)
3,Cc1cc(N2CCN(C)CC2)n2nc(-c3ccc(Cl)cc3)nc2n1,90% (active)
4,CC(C)CN(CC#N)CC(C)C,1.01%
5,c1ccc(SC(Sc2ccccc2)c2ccc3c(c2)OCO3)cc1,15.6%
6,CN(C)CCCN1c2ccccc2Sc2cnccc21,73.5% (active)
7,O=c1[nH]c(SCc2c(Cl)c(Cl)c(Cl)c(Cl)c2Cl)nc(=S)[nH]1,-9.32%
8,COc1ccc(C(O)c2ccccn2)cc1 (stereo unspecified),3.46%
9,N=Nc1c(OC(=O)Nc2cccc(Cl)c2)[nH]c2ccccc12,1.43%
10,C[N+](C)(C)c1ncnc2c1ncn2C1CCCCO1 (stereo unspecified),-24.9% (active)
11,Cc1ccc(NC(c2ccccc2)c2ccc3cccnc3c2O)cc1 (stereo unspecified),-7.23%
12,Cc1ccc(C(C#N)=Cc2cccc([N+](=O)[O-])c2)cc1,11.7%
13,O=C(O)C1CCCN1Cc1c[nH]c2ccccc12 (stereo unspecified),-17.1%
14,O=CN1CCN(CC(O)CN2CCCCC2)CC1 (stereo unspecified),-4.54%
15,CCOC(=O)C(C)(C)C(O)C(C)C (stereo unspecified),16.9%
16,CCn1c2ccccc2c2nnc(NCCCO)nc21,-5.84%
17,O=C(Nc1cccc2ccccc12)c1ccccc1,-30.7% (active)
18,c1ccc(-c2cnc(-c3ccc(-c4ncc(-c5ccccc5)o4)cc3)o2)cc1,-6.76%
19,COc1ccc(CSC2=C(C#N)C(=O)NC3(CCCCC3)S2)cc1,-27.9% (active)
20,CN1CCN(CCCN)CC1,-1.63%
21,O=C(O)c1cccc2cccc(-c3cccc4cccc(C(=O)O)c34)c12,-6.19%
22,CSC(CC(=O)O)C(=O)O (stereo unspecified),-18%

row,Structure (SMILES),hERG blockade
1,O=C1c2ccccc2C(=O)c2c(Nc3cc4c5c(ccc6c7ccc8c9c(cc(Nc%10cccc%11c%10C(=O)c%10ccccc%10C%11=O)c(c3c56)c97)-c3ccccc3C8=O)C(=O)c3ccccc3-4)cccc21,34.1% (active)
2,CN(C)c1ncnc2c1ncn2CCn1cnc2c(N(C)C)ncnc21,-12.5%
3,O=C(O)c1cc(Cl)cc(Cc2cc(Cl)cc(C(=O)O)c2O)c1O,17.1%
4,O=C(O)c1ccc(OCc2ccccc2)c(Cl)c1,4.92%
5,CC(C[n+]1ccccc1)=NN=C(N)N,12.9%
6,Nc1cc(S(N)(=O)=O)ccc1SSc1ccc(S(N)(=O)=O)cc1N,-0.877%
7,NC(Cc1c[nH]c2ccc([N+](=O)[O-])cc12)C(=O)O (stereo unspecified),7.32%
8,CC1=NN(C(=O)c2ccncc2)C(=O)C1N=Nc1ccc2ccccc2c1 (stereo unspecified),21.5% (active)
9,NN=C1CC(=O)NC(=O)N1,-9.37%
10,Oc1ccc(Cn2c(-c3ccc(O)cc3)nc3ccccc32)cc1,9.19%
11,O=C(O)CCc1ccc(-c2ccccc2)[nH]1,-28.1% (active)
12,OCC(O)C(O)C(O)C(O)c1nc2ccc(Cl)cc2[nH]1 (stereo unspecified),3.95%
13,NCC1OC(n2cnc3c(=O)[nH]c(N)nc32)C(O)C1O (stereo unspecified),5.66%
14,N=C(N)SCc1cc(Cl)cc(Cl)c1O,12.3%
15,O=C(O)Cn1ccnc1[N+](=O)[O-],-10.9%
16,CC(CNC(N)=O)NC(N)=O (stereo unspecified),2.5%
17,O=C(O)CC(Nc1ccccc1)C(=O)O (stereo unspecified),12.6%
18,N=Nc1c(OC(=O)Nc2ccccc2)[nH]c2ccccc12,18.5%
19,N=C(N)SCCSC(=N)N,9.63%
20,S=C1NC(c2ccccc2)NC(c2ccccc2)S1 (stereo unspecified),8.24%
21,CN(C)CC(C)(C)CN1c2ccccc2Sc2ccccc21,22.5% (active)
22,O=C1c2ccccc2C(=O)c2c1ccc(N1C(=O)c3ccccc3C1=O)c2-c1c(N2C(=O)c3ccccc3C2=O)ccc2c1C(=O)c1ccccc1C2=O,15.5%

row,Structure (SMILES),hERG blockade
1,Nc1nc(-c2ccc3ccccc3c2)cc(-c2cc(-c3ccc4ccccc4c3)nc(N)n2)n1,2.73%
2,CSC(=[SH+])[N-]N=C(c1ccccn1)c1ccccn1.[Cu][Br],3.34%
3,O=C(O)c1nc2nc(Cl)c(Cl)nc2[nH]1,6.64%
4,O=C(O)CCCCn1ccc(=O)[nH]c1=O,-28% (active)
5,Oc1c(Br)cc(Br)cc1CN(Cc1cc(Br)cc(Br)c1O)C1CCCCC1,-7.44%
6,O=C(O)c1ccc([N+]2=Cn3c(nc4ccccc43)C2)cc1,6.37%
7,O=C(O)C=C(C(=O)O)C12CCN3CC4=CCOC5CC(=O)NC1C5C4CC32 (stereo unspecified),20.4% (active)
8,NC(=[SH+])[N-]N=Cc1ccccn1.O=S(=O)([O-])O.[Fe],8.22%
9,Cc1cc2c(SCc3ccccc3Cl)nc(N)nc2nc1C,-7.31%
10,COc1ccc(-c2cc(C(O)C3CCCCN3)c3ccccc3n2)cc1 (stereo unspecified),72.7% (active)
11,Cc1ccc(C(=N)c2ccccc2Cc2cccc3ccccc23)c2ccccc12,-5.31%
12,c1ccc(-c2nnn(CCN3CCCCC3)n2)cc1,-7.12%
13,CCN(CC)CC[n+]1ccc2c(C)c3[nH]c4ccc(O)cc4c3c(C)c2c1,45.4% (active)
14,Cc1ncn(-c2ccccc2O)c1C,-3.27%
15,Nc1nc(C(=O)O)c(N=Nc2ccccc2)c(=O)[nH]1,33.3% (active)
16,CC(C)N(CC(=O)O)CC(=O)O,7.91%
17,O=C(O)CSc1cc(-c2ccccc2)nc2ccccc12,-16.2%
18,O=C(O)C=CC(=O)Nc1ccccn1,5.5%
19,NC(=O)CS(=O)CC(N)C(=O)O (stereo unspecified),5.23%
20,O=C(O)Cc1cccc2c(=O)cc(-c3ccccc3)oc12,-7.46%
21,CCOC(=S)SCC(=O)O,0.925%
22,CN(C)Cc1nsc(N(C)C)n1,2.33%

row,Structure (SMILES),hERG blockade
1,NC(=O)c1nnn(Cc2cc(Cl)c(C(=O)c3ccc(Cl)cc3)c(Cl)c2)c1N,17.3%
2,Clc1ccc2c(NCCNc3ccnc4cc(Cl)ccc34)ccnc2c1,0.444%
3,O=S(=O)(c1ccc2ccccc2c1)N1CCN(S(=O)(=O)c2ccc3ccccc3c2)CC1,-1.84%
4,FC(F)(F)c1cccc(-c2nc3nc(Cl)c(Cl)nc3[nH]2)c1,-24% (active)
5,Nc1[nH]c(=O)nc2c1ncn2C1OC(CO)C(O)C1O (stereo unspecified),-9.03%
6,O=S(=O)(c1ccc(Br)cc1)N1CCN(S(=O)(=O)c2ccc(Br)cc2)CC1,11.5%
7,CN(C)CC(O)c1ccc(Cl)c2ccccc12 (stereo unspecified),28.3% (active)
8,CC(C)(N)C(=O)NC1C(=O)N2C1SC(C)(C)C2C(=O)O (stereo unspecified),-3.34%
9,NC(Cc1cccc([N+](=O)[O-])c1)C(=O)O (stereo unspecified),7.25%
10,C[N+](C)(C)c1ncnc2c1ncn2C1CC(O)C(CO)O1 (stereo unspecified),-5.95%
11,CN(C)c1ccc(C(=C2C=CC(=[N+](C)C)C=C2)c2ccccc2)cc1,40.6% (active)
12,SC1CCCN(Cc2ccccc2)C1 (stereo unspecified),10.8%
13,c1ccc(C(CCN2CCCC2)c2ccccn2)cc1 (stereo unspecified),3.48%
14,Cn1c(=O)c2c(nc(NN=Cc3ccccc3C(=O)O)n2C)n(C)c1=O,-7%
15,O=C(O)C1C2CC3C(OC(=O)C31)C2Br (stereo unspecified),2.45%
16,NN(CC(=O)O)CC(=O)O,0.375%
17,OC(c1cc(-c2ccccc2)nc2c1ccc1ccccc12)C1CCCCN1 (stereo unspecified),26.8% (active)
18,CC(C)(CO)N1CCN(C(=S)Nc2ccccc2)CC1,0.768%
19,CC12CCC(=O)C=C1CCC1C2C(O)CC2(C)C(c3csc(-c4ccccc4)n3)CCC12 (stereo unspecified),-6.87%
20,CC1=CC(C)(C)Nc2ccc(CSc3ccccc3)cc21,0.516%
21,O=C(O)CN(CCN(CC(=O)O)CC(=O)O)CC(=O)O.[Cu+2],1.62%
22,Clc1cc2c(c(CSC3=NCN(CC4CC4)CN3)c1)OCOC2,8.37%

row,Structure (SMILES),hERG blockade
1,O=c1[nH]c(SCc2cccc([N+](=O)[O-])c2)nc2nc[nH]c12,7.87%
2,Oc1c(C(Nc2ccccn2)c2ccccc2)ccc2cccnc12 (stereo unspecified),12.1%
3,S=c1nc(-c2nc(=S)[nH]c3c2CCCCCCCCCC3)c2c([nH]1)CCCCCCCCCC2,0.0358%
4,ON(CCc1ccccn1)Cc1ccccc1,-7.89%
5,COC(NC(N)=O)C(=O)O (stereo unspecified),6.05%
6,CC1NCCC(CC(=O)O)C1CC(=O)O (stereo unspecified),-10.6%
7,OC(c1cc(-c2ccc(Cl)cc2)nc2ccccc12)C1CCCCN1 (stereo unspecified),74.7% (active)
8,CN(C)CCNCCN,4.72%
9,CC(C)Oc1cc(O)c2c(c1)OCC=C2CCC(=O)O,16%
10,N=c1nc(N)nc(N)n1-c1ccc(S(N)(=O)=O)cc1,-2.11%
11,O=C1C(=Cc2ccccc2)C(NC2CCCCC2)c2ccccc21 (stereo unspecified),-0.193%
12,O=C(CC(=O)c1ccncc1)c1ccccc1,10.3%
13,N=C(N)c1ccc(-c2ccc(-c3ccc(C(=N)N)cc3)o2)cc1,38.8% (active)
14,CCC1(O)C(=O)OCc2c1cc1n(c2=O)Cc2cc3c(CN(C)C)c(O)ccc3nc2-1 (stereo unspecified),21.4% (active)
15,CCN(CC)CC[n+]1ccc2c(C)c3[nH]c4ccccc4c3c(C)c2c1,36.7% (active)
16,NC(N)=NN=Cc1ccc(C2CCNCC2)cc1,6.62%
17,CN(C)CN1C(=O)SC(=C2C(=O)N(CN(C)C)c3ccccc32)C1=O,-4.39%
18,OCC1CCCC(n2cnc3c(=S)nc[nH]c32)O1 (stereo unspecified),-13.5%
